# In PMC7862700, “An all-to-all approach to the identification of sequence-specific readers for epigenetic DNA modifications on cytosine”:
# Experiments:
# Test in all cases: DAPPL (digital affinity profiling via proximity ligation, sequencing); 10 mM Tris-HCl pH 7.5, 50 mM NaCl, 1 mM DTT, 4% glycerol, room temperature, 30 min; GST-TFs on glutathione beads, 16-mer random dsDNA library, 0.1% formaldehyde crosslink after washing; high values mean tight binding
# FLI1 = biological target: T1, FLI1 (Homo sapiens, UniProt Q01543 1-452); settings: protein: recombinant; tags: N-terminal GST; dsDNA, one strand shown
# T1 sequence: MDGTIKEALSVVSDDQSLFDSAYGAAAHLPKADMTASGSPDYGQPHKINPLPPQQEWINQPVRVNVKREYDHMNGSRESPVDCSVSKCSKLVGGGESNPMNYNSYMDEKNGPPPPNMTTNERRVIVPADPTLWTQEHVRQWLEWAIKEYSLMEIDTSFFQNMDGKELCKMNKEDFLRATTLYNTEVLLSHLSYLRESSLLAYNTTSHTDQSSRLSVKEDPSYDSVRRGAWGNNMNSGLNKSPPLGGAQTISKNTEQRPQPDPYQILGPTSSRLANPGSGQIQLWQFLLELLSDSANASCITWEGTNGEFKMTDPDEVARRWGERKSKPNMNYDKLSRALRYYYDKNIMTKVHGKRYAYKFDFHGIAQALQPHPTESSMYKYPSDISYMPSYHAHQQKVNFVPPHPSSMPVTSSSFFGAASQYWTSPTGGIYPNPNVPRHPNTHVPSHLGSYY
# Outline: (§1)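 A tag-only sample was pooled with DNA-barcoded human transcription factors that had been expressed in yeast as GST fusions and captured on glutathione beads. The pools were incubated for 30 min at room temperature with 200 nmole of a random double-stranded 16-mer DNA library in Tris/NaCl/DTT/glycerol buffer, then washed, crosslinked with 0.1% formaldehyde, proximity-ligated (BsaI/T4 ligase, 1 h, 37 °C), PCR-amplified and sequenced on an Illumina NextSeq500. Binding signal is each hexamer's read frequency for a factor divided by its frequency for the tag-only sample.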
# ELK1 = biological target: T2, ELK1 (Homo sapiens, UniProt P19419 1-428); settings: protein: recombinant; tags: N-terminal GST; dsDNA, one strand shown
# T2 sequence: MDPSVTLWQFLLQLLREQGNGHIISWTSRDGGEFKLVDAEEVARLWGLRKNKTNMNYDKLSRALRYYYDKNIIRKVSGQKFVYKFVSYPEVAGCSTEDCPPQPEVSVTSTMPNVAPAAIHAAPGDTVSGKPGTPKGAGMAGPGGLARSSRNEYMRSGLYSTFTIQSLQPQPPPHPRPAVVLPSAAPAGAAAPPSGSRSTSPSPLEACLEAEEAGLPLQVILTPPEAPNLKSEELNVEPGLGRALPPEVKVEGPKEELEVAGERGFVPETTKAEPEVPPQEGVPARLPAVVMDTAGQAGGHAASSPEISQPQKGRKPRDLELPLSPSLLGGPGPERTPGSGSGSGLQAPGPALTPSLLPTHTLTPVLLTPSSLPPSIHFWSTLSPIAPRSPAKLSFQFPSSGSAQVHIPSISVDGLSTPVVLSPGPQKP
# Outline: as §1
# GABPA = biological target: T3, GABPA (Homo sapiens, UniProt Q06546 1-454); settings: protein: recombinant; tags: N-terminal GST; dsDNA, one strand shown
# T3 sequence: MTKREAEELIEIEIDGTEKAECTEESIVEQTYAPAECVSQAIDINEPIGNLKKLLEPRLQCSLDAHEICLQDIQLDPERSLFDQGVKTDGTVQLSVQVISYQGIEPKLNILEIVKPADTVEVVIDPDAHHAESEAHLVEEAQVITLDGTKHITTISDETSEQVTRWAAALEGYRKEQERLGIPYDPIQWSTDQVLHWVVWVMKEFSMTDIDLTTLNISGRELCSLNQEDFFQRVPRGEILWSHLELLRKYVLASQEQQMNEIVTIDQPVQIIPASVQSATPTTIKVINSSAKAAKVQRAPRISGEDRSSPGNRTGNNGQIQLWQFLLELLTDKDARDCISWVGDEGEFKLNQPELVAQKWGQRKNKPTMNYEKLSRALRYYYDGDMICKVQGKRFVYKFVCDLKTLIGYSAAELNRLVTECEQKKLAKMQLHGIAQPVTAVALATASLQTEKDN
# Outline: as §1
# ERG = biological target: T4, ERG (Homo sapiens, UniProt P11308 1-479); settings: protein: recombinant; tags: N-terminal GST; dsDNA, one strand shown
# T4 sequence: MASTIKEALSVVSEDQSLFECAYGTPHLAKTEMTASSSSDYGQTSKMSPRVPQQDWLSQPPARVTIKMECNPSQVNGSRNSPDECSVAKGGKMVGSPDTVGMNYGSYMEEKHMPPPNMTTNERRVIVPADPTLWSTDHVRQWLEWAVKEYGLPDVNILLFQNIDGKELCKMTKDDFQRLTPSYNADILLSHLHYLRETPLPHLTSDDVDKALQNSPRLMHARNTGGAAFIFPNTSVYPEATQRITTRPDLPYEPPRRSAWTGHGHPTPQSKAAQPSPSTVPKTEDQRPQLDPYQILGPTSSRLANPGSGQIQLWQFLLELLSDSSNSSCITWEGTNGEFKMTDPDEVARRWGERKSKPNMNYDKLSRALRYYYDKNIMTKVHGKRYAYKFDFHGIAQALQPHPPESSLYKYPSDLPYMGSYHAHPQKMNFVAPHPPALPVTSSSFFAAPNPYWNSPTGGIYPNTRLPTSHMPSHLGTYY
# Outline: as §1
# ELF1 = ELF1 (Homo sapiens, UniProt P32519 1-619); settings: protein: recombinant; tags: N-terminal GST; dsDNA, one strand shown
# ELF1, sequence (P32519 whole entry): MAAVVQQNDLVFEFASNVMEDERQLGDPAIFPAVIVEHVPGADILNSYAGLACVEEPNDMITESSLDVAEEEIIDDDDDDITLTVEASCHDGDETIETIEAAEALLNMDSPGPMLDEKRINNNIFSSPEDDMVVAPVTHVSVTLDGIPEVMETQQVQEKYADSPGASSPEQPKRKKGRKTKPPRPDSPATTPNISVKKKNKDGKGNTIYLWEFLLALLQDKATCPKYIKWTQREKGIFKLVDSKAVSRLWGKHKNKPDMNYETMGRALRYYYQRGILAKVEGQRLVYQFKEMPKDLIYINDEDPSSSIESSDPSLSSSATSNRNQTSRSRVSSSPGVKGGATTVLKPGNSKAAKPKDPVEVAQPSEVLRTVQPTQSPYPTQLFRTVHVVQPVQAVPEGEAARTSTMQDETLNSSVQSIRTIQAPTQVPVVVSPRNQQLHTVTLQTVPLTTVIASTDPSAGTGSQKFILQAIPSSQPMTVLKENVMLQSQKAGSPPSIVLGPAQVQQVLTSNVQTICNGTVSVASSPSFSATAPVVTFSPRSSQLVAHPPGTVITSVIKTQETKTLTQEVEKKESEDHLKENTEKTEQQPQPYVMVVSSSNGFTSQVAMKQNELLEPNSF
# Outline: as §1
# EHF = biological target: T5, EHF (Homo sapiens, UniProt Q9NZC4 1-300); settings: protein: recombinant; tags: N-terminal GST; dsDNA, one strand shown
# T5 sequence: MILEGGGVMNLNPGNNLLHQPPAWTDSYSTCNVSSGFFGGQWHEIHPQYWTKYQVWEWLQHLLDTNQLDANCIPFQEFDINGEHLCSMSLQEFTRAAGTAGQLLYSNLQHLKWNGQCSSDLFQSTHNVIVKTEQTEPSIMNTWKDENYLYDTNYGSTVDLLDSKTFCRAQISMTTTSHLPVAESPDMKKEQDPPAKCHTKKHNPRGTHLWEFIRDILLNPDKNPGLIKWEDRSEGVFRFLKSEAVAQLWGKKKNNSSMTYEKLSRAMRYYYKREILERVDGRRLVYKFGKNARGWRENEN
# Outline: as §1
# SPI1 = SPI1 (Homo sapiens, UniProt P17947 1-270); settings: protein: recombinant; tags: N-terminal GST; dsDNA, one strand shown
# Outline: as §1
# SPIB = SPIB (Homo sapiens, UniProt Q01892 1-262); settings: protein: recombinant; tags: N-terminal GST; dsDNA, one strand shown
# SPIB, sequence (Q01892 whole entry): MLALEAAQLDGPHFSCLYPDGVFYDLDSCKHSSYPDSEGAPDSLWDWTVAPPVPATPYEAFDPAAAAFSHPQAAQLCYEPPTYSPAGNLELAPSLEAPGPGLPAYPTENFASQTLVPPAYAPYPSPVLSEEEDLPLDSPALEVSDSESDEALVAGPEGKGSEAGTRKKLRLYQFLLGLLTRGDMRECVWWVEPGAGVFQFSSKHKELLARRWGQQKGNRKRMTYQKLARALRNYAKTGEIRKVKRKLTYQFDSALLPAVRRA
# Outline: as §1
# ELK3 = biological target: T6, ELK3 (Homo sapiens, UniProt P41970 1-407); settings: protein: recombinant; tags: N-terminal GST; dsDNA, one strand shown
# T6 sequence: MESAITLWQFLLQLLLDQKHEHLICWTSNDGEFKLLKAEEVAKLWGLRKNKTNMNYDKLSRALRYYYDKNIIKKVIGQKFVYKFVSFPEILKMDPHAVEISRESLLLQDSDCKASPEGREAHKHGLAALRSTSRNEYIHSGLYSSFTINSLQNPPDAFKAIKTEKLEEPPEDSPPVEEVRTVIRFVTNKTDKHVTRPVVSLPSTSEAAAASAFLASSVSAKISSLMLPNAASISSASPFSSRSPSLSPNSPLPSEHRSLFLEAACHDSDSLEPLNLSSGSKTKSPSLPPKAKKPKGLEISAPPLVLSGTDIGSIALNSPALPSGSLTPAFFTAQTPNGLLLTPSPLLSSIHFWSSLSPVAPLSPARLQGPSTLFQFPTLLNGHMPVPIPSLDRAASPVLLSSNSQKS
# Outline: as §1
# FEV = biological target: T7, FEV (Homo sapiens, UniProt Q99581 1-238); settings: protein: recombinant; tags: N-terminal GST; dsDNA, one strand shown
# T7 sequence: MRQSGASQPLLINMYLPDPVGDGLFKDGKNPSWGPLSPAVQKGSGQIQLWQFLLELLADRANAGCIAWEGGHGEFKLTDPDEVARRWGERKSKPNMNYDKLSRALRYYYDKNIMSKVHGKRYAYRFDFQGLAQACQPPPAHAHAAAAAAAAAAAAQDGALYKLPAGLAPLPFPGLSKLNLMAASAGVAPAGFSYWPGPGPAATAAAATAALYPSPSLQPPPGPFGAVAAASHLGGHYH
# Outline: as §1
# ETV5 = ETV5 (Homo sapiens, UniProt P41161 1-510); settings: protein: recombinant; tags: N-terminal GST; dsDNA, one strand shown
# ETV5, sequence (P41161 whole entry): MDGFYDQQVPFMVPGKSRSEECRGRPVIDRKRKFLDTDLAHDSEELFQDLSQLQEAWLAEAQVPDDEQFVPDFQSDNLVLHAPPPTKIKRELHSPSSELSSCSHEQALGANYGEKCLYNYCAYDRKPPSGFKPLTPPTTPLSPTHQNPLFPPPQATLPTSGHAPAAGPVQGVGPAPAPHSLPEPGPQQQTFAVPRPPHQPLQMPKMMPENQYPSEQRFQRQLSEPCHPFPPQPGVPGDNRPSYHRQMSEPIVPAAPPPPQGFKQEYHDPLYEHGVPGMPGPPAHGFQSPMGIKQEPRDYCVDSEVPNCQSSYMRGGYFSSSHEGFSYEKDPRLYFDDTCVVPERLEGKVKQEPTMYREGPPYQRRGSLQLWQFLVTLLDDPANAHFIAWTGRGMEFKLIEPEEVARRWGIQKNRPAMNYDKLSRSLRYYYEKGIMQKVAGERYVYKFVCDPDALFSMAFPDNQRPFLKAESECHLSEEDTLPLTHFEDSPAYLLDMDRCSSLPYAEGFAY
# Outline: as §1
# HSF1 = HSF1 (Homo sapiens, UniProt Q00613 1-529); settings: protein: recombinant; tags: N-terminal GST; chain copies: 3; dsDNA, one strand shown
# HSF1, sequence (Q00613 whole entry): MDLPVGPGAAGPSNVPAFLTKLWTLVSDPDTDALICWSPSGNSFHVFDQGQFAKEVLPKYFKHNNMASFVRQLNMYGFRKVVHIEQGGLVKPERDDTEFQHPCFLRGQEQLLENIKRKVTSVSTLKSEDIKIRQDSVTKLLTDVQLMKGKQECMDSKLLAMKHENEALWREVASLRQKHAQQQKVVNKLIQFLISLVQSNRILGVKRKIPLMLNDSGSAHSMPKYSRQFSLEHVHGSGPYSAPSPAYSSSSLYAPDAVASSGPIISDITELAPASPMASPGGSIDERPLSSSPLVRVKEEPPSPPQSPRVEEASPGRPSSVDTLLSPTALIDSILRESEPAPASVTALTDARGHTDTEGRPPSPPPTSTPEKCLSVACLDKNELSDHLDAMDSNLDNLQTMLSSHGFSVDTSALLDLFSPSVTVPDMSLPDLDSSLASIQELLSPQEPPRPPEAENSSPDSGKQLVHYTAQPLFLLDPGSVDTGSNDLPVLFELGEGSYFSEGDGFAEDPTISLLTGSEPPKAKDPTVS
# Outline: as §1
# SPIC = biological target: T8, SPIC (Homo sapiens, UniProt Q8N5J4 1-248); settings: protein: recombinant; tags: N-terminal GST; dsDNA, one strand shown
# T8 sequence: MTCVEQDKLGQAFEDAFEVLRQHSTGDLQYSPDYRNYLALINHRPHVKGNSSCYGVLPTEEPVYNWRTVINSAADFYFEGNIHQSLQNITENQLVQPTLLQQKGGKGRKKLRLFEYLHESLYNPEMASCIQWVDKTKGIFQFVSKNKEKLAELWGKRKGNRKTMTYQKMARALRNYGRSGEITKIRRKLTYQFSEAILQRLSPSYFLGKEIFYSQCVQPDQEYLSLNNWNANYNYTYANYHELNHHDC
# Outline: as §1
# ELF4 = ELF4 (Homo sapiens, UniProt Q99607 1-663); settings: protein: recombinant; tags: N-terminal GST; dsDNA, one strand shown
# ELF4, sequence (Q99607 whole entry): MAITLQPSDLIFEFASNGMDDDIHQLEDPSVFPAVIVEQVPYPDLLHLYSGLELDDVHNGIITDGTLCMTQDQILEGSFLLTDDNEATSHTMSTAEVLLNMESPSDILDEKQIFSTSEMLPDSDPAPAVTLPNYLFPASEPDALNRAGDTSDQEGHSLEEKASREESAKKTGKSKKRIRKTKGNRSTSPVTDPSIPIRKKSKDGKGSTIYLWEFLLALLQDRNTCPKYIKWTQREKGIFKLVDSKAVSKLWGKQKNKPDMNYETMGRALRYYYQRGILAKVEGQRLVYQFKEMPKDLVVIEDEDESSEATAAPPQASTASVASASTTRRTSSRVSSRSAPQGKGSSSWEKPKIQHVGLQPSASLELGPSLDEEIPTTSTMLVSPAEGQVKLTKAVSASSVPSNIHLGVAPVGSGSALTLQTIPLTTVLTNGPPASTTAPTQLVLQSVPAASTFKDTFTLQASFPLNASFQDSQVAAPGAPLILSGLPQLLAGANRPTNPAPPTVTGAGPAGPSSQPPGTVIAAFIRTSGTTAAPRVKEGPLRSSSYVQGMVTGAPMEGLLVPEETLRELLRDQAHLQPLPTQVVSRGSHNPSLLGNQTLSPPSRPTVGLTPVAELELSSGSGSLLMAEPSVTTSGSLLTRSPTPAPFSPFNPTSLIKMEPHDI
# Outline: as §1
# ELK4 = biological target: T9, ELK4 (Homo sapiens, UniProt P28324-2 1-405); settings: protein: recombinant; tags: N-terminal GST; dsDNA, one strand shown
# T9 sequence: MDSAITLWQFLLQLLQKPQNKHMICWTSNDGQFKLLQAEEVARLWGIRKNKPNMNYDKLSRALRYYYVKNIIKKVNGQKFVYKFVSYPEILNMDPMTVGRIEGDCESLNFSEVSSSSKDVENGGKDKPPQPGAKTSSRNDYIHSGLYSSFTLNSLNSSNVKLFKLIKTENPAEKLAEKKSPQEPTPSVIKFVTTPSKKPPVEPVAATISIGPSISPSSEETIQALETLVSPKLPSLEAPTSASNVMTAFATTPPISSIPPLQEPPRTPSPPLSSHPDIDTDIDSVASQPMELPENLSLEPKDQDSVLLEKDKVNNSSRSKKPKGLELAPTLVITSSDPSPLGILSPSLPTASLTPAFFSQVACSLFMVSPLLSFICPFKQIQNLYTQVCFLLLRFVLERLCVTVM
# Outline: as §1
# ETV2 = biological target: T10, ETV2 (Homo sapiens, UniProt O00321 1-342); settings: protein: recombinant; tags: N-terminal GST; dsDNA, one strand shown
# T10 sequence: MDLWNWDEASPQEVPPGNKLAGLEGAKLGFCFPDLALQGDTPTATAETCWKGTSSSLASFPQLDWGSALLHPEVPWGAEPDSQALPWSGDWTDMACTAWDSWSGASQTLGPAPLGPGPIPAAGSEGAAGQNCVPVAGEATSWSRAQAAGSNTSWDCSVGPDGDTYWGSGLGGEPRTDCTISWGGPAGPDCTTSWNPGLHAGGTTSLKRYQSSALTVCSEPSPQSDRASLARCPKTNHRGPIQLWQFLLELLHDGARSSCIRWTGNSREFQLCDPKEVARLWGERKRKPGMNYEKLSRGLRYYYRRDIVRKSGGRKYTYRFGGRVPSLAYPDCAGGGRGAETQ
# Outline: as §1
# ELF3 = biological target: T11, ELF3 (Homo sapiens, UniProt P78545 1-371); settings: protein: recombinant; tags: N-terminal GST; dsDNA, one strand shown
# T11 sequence: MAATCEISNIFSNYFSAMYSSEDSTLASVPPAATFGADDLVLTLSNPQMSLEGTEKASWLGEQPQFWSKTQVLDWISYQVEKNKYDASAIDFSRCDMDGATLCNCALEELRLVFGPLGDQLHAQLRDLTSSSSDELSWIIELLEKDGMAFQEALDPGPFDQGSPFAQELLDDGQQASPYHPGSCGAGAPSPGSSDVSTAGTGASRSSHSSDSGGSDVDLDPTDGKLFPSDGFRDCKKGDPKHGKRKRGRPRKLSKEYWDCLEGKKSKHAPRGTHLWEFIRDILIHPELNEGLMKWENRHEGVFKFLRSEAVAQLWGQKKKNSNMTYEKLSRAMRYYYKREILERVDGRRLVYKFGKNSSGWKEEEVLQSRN
# Outline: as §1
# CRX = CRX (Homo sapiens, UniProt O43186 1-299); settings: protein: recombinant; tags: N-terminal GST; dsDNA, one strand shown
# CRX, sequence (O43186 whole entry): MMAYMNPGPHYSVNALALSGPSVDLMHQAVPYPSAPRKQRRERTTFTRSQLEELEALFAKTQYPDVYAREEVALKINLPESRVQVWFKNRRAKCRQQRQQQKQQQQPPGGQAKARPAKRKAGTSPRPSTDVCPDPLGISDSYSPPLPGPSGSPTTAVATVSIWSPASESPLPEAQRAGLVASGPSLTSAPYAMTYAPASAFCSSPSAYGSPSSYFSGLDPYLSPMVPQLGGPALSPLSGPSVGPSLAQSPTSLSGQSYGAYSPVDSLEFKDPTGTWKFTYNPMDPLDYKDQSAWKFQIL
# Outline: as §1
# ETV1 = ETV1 (Homo sapiens, UniProt P50549 1-477); settings: protein: recombinant; tags: N-terminal GST; dsDNA, one strand shown
# ETV1, sequence (P50549 whole entry): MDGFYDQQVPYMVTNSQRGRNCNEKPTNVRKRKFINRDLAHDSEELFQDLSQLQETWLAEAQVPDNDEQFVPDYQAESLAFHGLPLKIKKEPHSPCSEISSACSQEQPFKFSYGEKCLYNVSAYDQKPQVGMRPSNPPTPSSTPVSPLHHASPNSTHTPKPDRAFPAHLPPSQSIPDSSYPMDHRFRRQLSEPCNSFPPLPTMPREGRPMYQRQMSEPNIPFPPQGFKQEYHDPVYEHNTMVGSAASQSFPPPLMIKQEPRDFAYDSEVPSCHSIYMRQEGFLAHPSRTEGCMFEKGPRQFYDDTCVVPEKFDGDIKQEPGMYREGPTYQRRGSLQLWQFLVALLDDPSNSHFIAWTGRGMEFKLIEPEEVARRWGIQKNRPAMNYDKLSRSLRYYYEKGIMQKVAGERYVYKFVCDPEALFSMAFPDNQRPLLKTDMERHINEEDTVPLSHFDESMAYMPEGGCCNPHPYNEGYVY
# Outline: as §1
sequence,measurement,setting,value
ACTACT,binding signal,FLI1,"1.28 fold enrichment (6-mer frequency, TF over GST control)"
same,binding signal,ELK1,"1.25 fold enrichment (6-mer frequency, TF over GST control)"
same,binding signal,GABPA,"1.28 fold enrichment (6-mer frequency, TF over GST control)"
same,binding signal,ERG,"1.28 fold enrichment (6-mer frequency, TF over GST control)"
same,binding signal,ELF1,"1.32 fold enrichment (6-mer frequency, TF over GST control)"
same,binding signal,EHF,"1.34 fold enrichment (6-mer frequency, TF over GST control)"
same,binding signal,SPI1,"1.29 fold enrichment (6-mer frequency, TF over GST control)"
same,binding signal,SPIB,"1.34 fold enrichment (6-mer frequency, TF over GST control)"
same,binding signal,ELK3,"1.31 fold enrichment (6-mer frequency, TF over GST control)"
same,binding signal,FEV,"1.3 fold enrichment (6-mer frequency, TF over GST control)"
same,binding signal,ETV5,"1.19 fold enrichment (6-mer frequency, TF over GST control)"
same,binding signal,HSF1,"1.12 fold enrichment (6-mer frequency, TF over GST control)"
same,binding signal,SPIC,"1.26 fold enrichment (6-mer frequency, TF over GST control)"
same,binding signal,ELF4,"1.22 fold enrichment (6-mer frequency, TF over GST control)"
same,binding signal,ELK4,"1.36 fold enrichment (6-mer frequency, TF over GST control)"
same,binding signal,ETV2,"1.44 fold enrichment (6-mer frequency, TF over GST control)"
same,binding signal,ELF3,"1.24 fold enrichment (6-mer frequency, TF over GST control)"
same,binding signal,CRX,"1.11 fold enrichment (6-mer frequency, TF over GST control)"
same,binding signal,ETV1,"1.14 fold enrichment (6-mer frequency, TF over GST control)"
